In PubChem BioAssay (NCATS):
Inconclusive results are not listed. Unmarked numbers belong to inactive results. Calls follow the shape of the dose curve; as a rule, active = well fitted activation curve with a large enough effect; inconclusive = small, poorly fitted or top-dose-only effect, or effect the other way; inactive = flat fitted curve, though single readings scatter.

Assay: Cellular Toxicity (caspase-3) NIH 3T3 (AID 666);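 also: caspase signal read after 16 h compound exposure; 0% = DMSO basal and 100% = 100 µM tamoxifen stimulation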
Conditions: NIH 3T3 caspase-3 activation, apoptosis/toxicity; series mostly up to 92.2 µM; caspase-3 activation: at the top concentration
From the text: NIH Chemical Genomics Center [NCGC]
NIH Molecular Libraries Screening Centers Network [MLSCN]
National Institutes of Environmental Health Sciences [NIEHS]
National Toxicology Program [NTP]
We have developed a 1536-well cell-based assay for quantitative high throughput screening (qHTS) against a number of cell lines to determine in vitro caspase 3/7 of small molecules. This particular assay uses the NIH 3T3 cell line which is derived from mouse fibroblasts.
NCGC Assay Protocol Summary:
The Caspase-Glo 3/7 assay (Promega) is a homogeneous method to measure caspase-3 and caspase-7 activities in cultured cells. The quantitation of caspase 3/7 activity is based on the cleavage of a peptide-aminoluciferin substrate. After caspase cleaves the substrate the free aminoluciferin is liberated and serves as the substrate of luciferase, which generates the light. The luminescent signal is proportional to amount of caspase 3/7 activity present.
Using the Caspase-Glo 3/7 assay, the amount of caspase 3/7 activity was measured in the NIH 3T3 cell line with complete culture medium following compound treatment for 16 hours. The assay was performed in opaque white 1536-well plates. In the screen, tamoxifen and doxorubicin were used as positive controls. Library compounds were measured for their ability to cause the activation of caspase 3/7 in the cell line, as reflected by an increase in luminescence signal, in a concentration-dependent manner. Data were normalized to the controls for basal activity (DMSO only) and 100% stimulation (100 uM tamoxifen). AC50 values were determined from concentration-response data modeled with the standard Hill equation.
qHTS protocol for caspase 3/7 assay in NIH 3T3 cells
[Step] [Parameter] [Value] [Description]
1. Reagent; 5 uL; 1000 NIH 3T3 cells/well
2. Time; 5 hr; 37 °C incubation
4. Controls; 23 nL; Tamoxifen 0.23 uM to 100 uM & Doxorubicin 7.0 pM to 100 uM
5. Time; 16 hr; 37 °C incubation
6. Reagent; 5 uL; Caspase-Glo 3/7 reagent
7. Time; 20 min; Room Temperature
8. Detection; Luminescence; Viewlux plate reader
Keywords: caspase 3/7, apoptosis, NIH 3T3 cell line, luminescence, NTPHTS, NTPHTS_NCGC, NIEHS, EPA, DSSTox, MLSMR, MLSCN, NIH Roadmap, qHTS, NCGC

Q: With `CN(C)c1ccc(N)cc1` as the compound, how does the “caspase-3 activation” value read?
A: -20.7%

Q: Which “caspase-3 activation” value does the source give for `FC(Cl)(Cl)Cl` here?
A: -0.48%

Q: For `CCBr`, which “caspase-3 activation” value is on record?
A: -0.00907%

Q: Which “caspase-3 activation” value does the source give for `C=CCCC#N` here?
A: -3.67%

Q: With `CCCCC#N` as the compound, how does the “caspase-3 activation” value read?
A: -2.43%

Q: For `COc1c(C(C)(C)C)cc([N+](=O)[O-])c(C)c1[N+](=O)[O-]`, which “caspase-3 activation” value is on record?
A: 0.173%

Q: Which “caspase-3 activation” value does the source give for `CC(Cl)CCl` (stereo not given) here?
A: -0.369%

Q: For `CC(C)(C)c1ccccc1O`, which “caspase-3 activation” value is on record?
A: -2.43%

Q: With `O=S(=O)(O)F` as the compound, how does the “caspase-3 activation” value read?
A: -3.87%

Q: For `N#CCBr`, which “caspase-3 activation” value is on record?
A: -1.66%

Q: For `CCCCC(=O)Cl`, which “caspase-3 activation” value is on record?
A: -3.68%

Q: Which “caspase-3 activation” value does the source give for `C=CC(=O)OCC(C)C` here?
A: -7.62%

Q: Which “caspase-3 activation” value does the source give for `Nc1cc(Cl)cc(C(=O)O)c1Cl` here?
A: 0.38%

Q: Which “caspase-3 activation” value does the source give for `O=[N+]([O-])c1ccccc1O` here?
A: -2.58%

Q: With `CCCCCc1cc(O)cc(O)c1` as the compound, how does the “caspase-3 activation” value read?
A: 2.27%

Q: With `CCN(CC)N=O` as the compound, how does the “caspase-3 activation” value read?
A: -0.337%

Q: With `CNC(=O)O/N=C/C(C)(C)S(C)=O` (stereo not given) as the compound, how does the “caspase-3 activation” value read?
A: -4.94%

Q: With `Nc1ccc(Cl)c(Cl)c1` as the compound, how does the “caspase-3 activation” value read?
A: -0.223%

Q: Which “caspase-3 activation” value does the source give for `CCCCOC(=O)c1ccccc1N` here?
A: -3.02%

Q: With `BrCC(Br)(Br)Br` as the compound, how does the “caspase-3 activation” value read?
A: 5.64%

Q: Which “caspase-3 activation” value does the source give for `O=C(O)C(Cl)Br` (stereo not given) here?
A: -1.17%

Q: Which “caspase-3 activation” value does the source give for `N#C/C=C/C#N` here?
A: -10.8%

Q: For `Cc1cc(C)cc(OP(=O)(Oc2cc(C)cc(C)c2)Oc2cc(C)cc(C)c2)c1`, which “caspase-3 activation” value is on record?
A: -5.97%

Q: With `O=C(Cl)c1ccccc1F` as the compound, how does the “caspase-3 activation” value read?
A: -4.32%

Q: With `CSSC` as the compound, how does the “caspase-3 activation” value read?
A: -4.02%

Q: With `Cc1ccc(N)cc1Cl` as the compound, how does the “caspase-3 activation” value read?
A: -4.03%

Q: With `Nc1ccccc1-c1ccccc1` as the compound, how does the “caspase-3 activation” value read?
A: -0.897%

Q: With `c1ccc(NNc2ccccc2)cc1` as the compound, how does the “caspase-3 activation” value read?
A: -5.01%

Q: For `O=Cc1ccc2c(c1)OCO2`, which “caspase-3 activation” value is on record?
A: -4.42%

Q: Which “caspase-3 activation” value does the source give for `CN(C)C(=O)Nc1ccc(Cl)cc1` here?
A: -5.47%

Q: Which “caspase-3 activation” value does the source give for `C=CCc1cc(OC)c2c(c1)OCO2` here?
A: -1.26%

Q: With `Nc1cc(Cl)ccc1Cl` as the compound, how does the “caspase-3 activation” value read?
A: -1.86%

Q: With `CC(C)(OOC(C)(C)c1ccccc1)c1ccccc1` as the compound, how does the “caspase-3 activation” value read?
A: 0.457%

Q: With `Clc1cccc(Cl)c1Cl` as the compound, how does the “caspase-3 activation” value read?
A: 2.1%

Q: For `CC(C)(Cl)Cl`, which “caspase-3 activation” value is on record?
A: -0.0937%

Q: For `O=P(OCCCl)(OCCCl)OCCCl`, which “caspase-3 activation” value is on record?
A: -2.73%

Q: For `O=[N+]([O-])CCO`, which “caspase-3 activation” value is on record?
A: 3.63%

Q: For `C=CC(=O)OCCO`, which “caspase-3 activation” value is on record?
A: 11.2%

Q: With `O=C(O)C(Br)CBr` (stereo not given) as the compound, how does the “caspase-3 activation” value read?
A: 5.33%

Q: With `O=[N+]([O-])c1ccc(Cl)cc1` as the compound, how does the “caspase-3 activation” value read?
A: -2.91%
